According to PubChem BioAssay (EPA / NIEHS):
Active and inactive are the calls of the source. The calls were made as follows: active = hit-call score of the fitted dose curve at least 0.9, where 1 is the maximum; inactive = score below 0.9.

The compounds below were run on Fatty acid synthase (Homo sapiens) (UniProt P49327) (assay: LTEA_HepaRG_FASN: Life Technologies and Expression Analysis (LTEA) Assay for Fatty Acid Synthase (FASN) using HepaRG (AID 2283448)). Conditions: mRNA level, 48 h; actives raise or lower the signal.
Procedure: LTEA_HepaRG is a cell based, multiplexed-readout assay that uses HepaRG, a human liver cell line, with measurements taken at 48 hours after chemical dosing on a 96-well plate.LTEA_HepaRG_FASN is one of 102 assay component(s) measured in the LTEA HepaRG cell culture assay. It is a marker of Steatosis.Data from the assay component LTEA_HepaRG_FASN was analyzed into 1 endpoint. This assay endpoint, LTEA_HepaRG_FASN, was analyzed with bidirectional fitting relative to DMSO as the negative control and baseline of activity. Using a type of inducible reporter, measures of mRNA induction for gain or loss-of-signal activity can be used to understand regulation of transcription factor activity. To generalize the intended target to other relatable targets, this assay endpoint is annotated to the lyase intended target family, where the subfamily is fatty acid synthase.
A total of 1060 chemcials from the ToxCast library were tested in eight-point concentration-response experiments. Cell culture and cytotoxicity assays were conducted at Thermo Fisher Scientific's Custom Services facility (Madison, WI). A single lot of human HepaRG cells (Thermo Fisher Scientific, Frederick, MD) was used for the cell culture experiments. 96-well format collagen type I coated plates of human HepaRG cells were prepared using established methods. Briefly, cryopreserved HepaRG cells were thawed, plated at a density of approximately 100,000 cells/well in HepaRG Thaw, Plate, and General Purpose media (HPRG770, Thermo Fisher Scientific), and incubated for 48 hours. 0.5% DMSO was selected as vehicle control to balance the requisite need of DMSO in HepaRG cultures to maintain differentiation (for example, baseline metabolism, proportions of hepatocytes vs. cholangiocytes), while enabling further hepatic receptor pathway activation (for example, PXR and CAR) in response to chemical exposure. 48 hours after plating, the culture medium was replaced with HepaRG Serum-Free Incudtion Media. Cells were exposed to each test chemical in duplicate and maintained in CO2 incubators for another 48 hours. Chemical plates were thawed to room temperature and 200x concentrations of treatment groups were prepared. 8-point conentration-reponse curves were made with the highest exposure at 100 uM, followed by half-log dilutions, all in 0.5% DMSO. Each test plate contained variouse controls, induction positive controls (1mM phenobarbital), cytotoxicity positive controls ([…] aflatoxin B1), vehicle controls (0.5% DMSO), and total lysis controls (0.5% DMSO). Cell morphology images were taken using an Essen IncuCyte FLR automated microscope, with six 96-well plates imaged in about 24 minutes. Images were captured and exported and JPEG files. Spent culture media was transfered to black-well plates for the LDH assay, and remaining media was sorted at -80 C for later use. Cells were treated with RLT buffer and frozen until shipped for gene expression analysis. Total RNA was isolated from the cell suspension in 75 uL of Buffer RLT (Qiagen, Germantown, MD 20874) by Quintiles/Expression Analysis (Durham, NC) using a custom isolation procedure. Total RNA from each plate well was transferred to a preamplification plate. Fluidigm's 96.96 Dynamic ArrayTM (Fluidigm, Amsterdam, the Netherlands) technology was used for gene expression analyses by quantitative reverse transcription polymerase chain reaction (qRT-PCR, performed by Quintiles/Expression Analysis, Durham, NC)89. Standard TaqManTM Assays (Applied Biosystems/ThermoFisher Scientific, Foster City, CA) were used to assess the expression of 93 genes selected based on their selectivity and sensitivity to important hepatic receptors known to be modulated by environmental chemicals; importance in human hepatocyte functionality; and hepatotoxicity. […]

Fatty acid synthase (Homo sapiens), sequence (P49327 whole entry, looked up): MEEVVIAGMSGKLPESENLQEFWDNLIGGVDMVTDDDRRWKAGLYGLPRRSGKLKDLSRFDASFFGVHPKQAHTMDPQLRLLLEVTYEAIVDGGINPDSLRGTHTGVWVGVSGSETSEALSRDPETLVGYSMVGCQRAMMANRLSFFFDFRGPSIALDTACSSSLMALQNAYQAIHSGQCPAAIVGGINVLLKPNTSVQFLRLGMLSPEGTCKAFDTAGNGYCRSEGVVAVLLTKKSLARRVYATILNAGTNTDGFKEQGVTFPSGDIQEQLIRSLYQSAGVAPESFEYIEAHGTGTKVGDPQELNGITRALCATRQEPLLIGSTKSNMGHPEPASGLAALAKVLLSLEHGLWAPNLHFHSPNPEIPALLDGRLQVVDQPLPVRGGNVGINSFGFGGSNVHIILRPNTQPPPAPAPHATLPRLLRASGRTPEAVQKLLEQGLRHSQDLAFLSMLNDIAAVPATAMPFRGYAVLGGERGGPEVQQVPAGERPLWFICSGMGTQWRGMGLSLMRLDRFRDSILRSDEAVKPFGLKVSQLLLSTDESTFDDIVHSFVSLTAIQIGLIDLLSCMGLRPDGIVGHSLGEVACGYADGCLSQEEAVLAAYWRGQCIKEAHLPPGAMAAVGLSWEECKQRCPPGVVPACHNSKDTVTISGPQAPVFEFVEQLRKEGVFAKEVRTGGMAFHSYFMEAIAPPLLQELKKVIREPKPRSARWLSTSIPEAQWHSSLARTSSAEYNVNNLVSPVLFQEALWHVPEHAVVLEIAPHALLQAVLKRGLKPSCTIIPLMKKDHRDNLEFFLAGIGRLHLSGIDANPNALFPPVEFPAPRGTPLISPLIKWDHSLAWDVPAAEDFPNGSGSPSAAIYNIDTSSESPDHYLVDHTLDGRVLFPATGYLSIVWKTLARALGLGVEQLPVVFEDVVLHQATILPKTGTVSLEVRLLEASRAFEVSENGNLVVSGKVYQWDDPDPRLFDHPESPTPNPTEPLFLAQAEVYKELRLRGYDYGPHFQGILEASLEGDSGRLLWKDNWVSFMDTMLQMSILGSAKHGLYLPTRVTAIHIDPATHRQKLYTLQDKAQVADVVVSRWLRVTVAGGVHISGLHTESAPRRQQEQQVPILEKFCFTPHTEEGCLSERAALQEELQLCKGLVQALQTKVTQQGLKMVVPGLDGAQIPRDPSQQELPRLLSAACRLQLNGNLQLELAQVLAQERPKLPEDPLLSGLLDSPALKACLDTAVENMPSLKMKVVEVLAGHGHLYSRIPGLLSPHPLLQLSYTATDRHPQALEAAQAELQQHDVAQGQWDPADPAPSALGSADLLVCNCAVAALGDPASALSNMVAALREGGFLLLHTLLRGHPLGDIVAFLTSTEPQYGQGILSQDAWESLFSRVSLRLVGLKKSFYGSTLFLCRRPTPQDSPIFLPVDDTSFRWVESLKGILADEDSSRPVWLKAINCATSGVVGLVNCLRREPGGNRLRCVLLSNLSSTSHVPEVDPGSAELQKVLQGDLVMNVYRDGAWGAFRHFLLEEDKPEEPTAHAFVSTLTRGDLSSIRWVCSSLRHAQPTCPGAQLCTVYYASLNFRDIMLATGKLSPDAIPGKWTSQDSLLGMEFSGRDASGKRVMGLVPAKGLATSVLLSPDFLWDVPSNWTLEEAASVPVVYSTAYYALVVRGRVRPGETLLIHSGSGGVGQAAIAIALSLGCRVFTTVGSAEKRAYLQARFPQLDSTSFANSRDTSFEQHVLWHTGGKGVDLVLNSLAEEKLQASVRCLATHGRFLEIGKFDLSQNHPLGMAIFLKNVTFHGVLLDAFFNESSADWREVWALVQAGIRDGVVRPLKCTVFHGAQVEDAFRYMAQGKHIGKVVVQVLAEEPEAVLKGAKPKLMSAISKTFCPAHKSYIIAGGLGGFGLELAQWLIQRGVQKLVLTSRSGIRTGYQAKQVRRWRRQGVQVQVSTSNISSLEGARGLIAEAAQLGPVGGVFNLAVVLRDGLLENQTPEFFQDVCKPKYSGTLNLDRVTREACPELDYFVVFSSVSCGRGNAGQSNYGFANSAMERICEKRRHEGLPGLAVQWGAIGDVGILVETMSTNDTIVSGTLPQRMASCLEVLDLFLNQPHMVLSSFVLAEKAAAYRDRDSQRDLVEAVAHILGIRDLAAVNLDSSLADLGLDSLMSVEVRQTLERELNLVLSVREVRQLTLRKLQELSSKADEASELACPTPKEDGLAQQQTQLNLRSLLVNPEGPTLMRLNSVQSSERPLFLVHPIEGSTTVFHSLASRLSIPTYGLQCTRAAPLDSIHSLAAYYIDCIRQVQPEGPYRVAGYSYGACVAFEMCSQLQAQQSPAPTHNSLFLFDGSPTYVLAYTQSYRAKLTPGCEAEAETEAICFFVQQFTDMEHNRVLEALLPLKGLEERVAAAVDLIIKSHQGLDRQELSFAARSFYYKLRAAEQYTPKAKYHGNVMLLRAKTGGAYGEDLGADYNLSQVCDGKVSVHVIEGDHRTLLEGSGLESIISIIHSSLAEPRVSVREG

AC50, active:
CC(=O)O[C@]1(C(C)=O)CC[C@H]2[C@@H]3C=C(Cl)C4=CC(=O)[C@@H]5C[C@@H]5[C@]4(C)[C@H]3CC[C@@]21C 50 µM
CSc1ccc(Oc2ccc(S(N)(=O)=O)cc2CN(C)C)cc1C 83.1 µM
O=C1OC(c2ccc(O)cc2)(c2ccc(O)cc2)c2ccccc21 89.6 µM
COC(=O)[C@H]1[C@H]2C[C@@H]3c4[nH]c5cc(OC)ccc5c4CCN3C[C@H]2C[C@@H](OC(=O)c2cc(OC)c(OC)c(OC)c2)[C@@H]1OC 28.1 µM
CC(C)NCC(O)c1ccc(O)c(O)c1 (stereo not given) 0.219 µM
CN(C)C(=O)NC1(c2ccccc2)CCN(CCC[C@]2(c3ccc(Cl)c(Cl)c3)CCCN(C(=O)c3ccccc3)C2)CC1 16.5 µM
COc1ccc(C(=O)Nc2nc3ccccc3c(NCc3ccccc3)c2C#N)cc1 10.3 µM
CC(=O)CC(c1ccccc1)c1c(O)c2ccccc2oc1=O (stereo not given) 13.4 µM
Cc1ccc(-c2cc(C(F)(F)F)nn2-c2ccc(S(N)(=O)=O)cc2)cc1 76.7 µM

outcome, inactive:
CO[C@@H]1COCC[C@@H]1N[C@@H]1CC[C@@](C(=O)N2CCc3ncc(C(F)(F)F)cc3C2)(C(C)C)C1
CC(=O)OC1CC(C)OC(C)O1 (stereo not given)
O=C(O)CN(CC(=O)O)CC(=O)O
O=C(NS(=O)(=O)/C=C/c1cccs1)c1ccc(F)cc1Br
COC(=O)CCCC(=O)OC
S=c1[nH]c2ccccc2s1
C=CCc1ccc(OC)c(OC)c1
CC(=O)O
CCCCC(CC)COC(=O)CCCCCCCC(=O)OCC(CC)CCCC (stereo not given)
NC=O
O=[Si]=O
CCCCCCC(C=O)=Cc1ccccc1
O=C1NC(=O)C(c2ccccc2)(c2ccccc2)N1
OCC(CO)n1cnc(-c2ccc(F)cc2)c1-c1ccnc(Oc2ccccc2)n1
NC1CCCCC1
O=C(O)c1[nH]n(-c2ccc(S(=O)(=O)O)cc2)c(=O)c1N=Nc1ccc(S(=O)(=O)O)cc1
CCCCC(CC)CO (stereo not given)
CCCCCCCCCCCCCCOS(=O)(=O)O
Cc1ccc(C(C)(C)C)c(O)c1
CCC(C)N(C)C(=O)c1cc2ccccc2c(-c2ccccc2Cl)n1 (stereo not given)
CC(N)=O
CC(C)(C)c1ccccc1
c1ccc2occc2c1
CC(COCC(C)OC(=O)c1ccccc1)OC(=O)c1ccccc1 (stereo not given)
O=C(O)CC(O)(CC(=O)O)C(=O)O
CCCC[C@H]1CN(CC2CCOCC2)C(=O)OC12CCN(C1(C)CCN(C(=O)c3c(C)ncnc3C)CC1)CC2
O=C1c2c(O)cccc2Cc2cccc(O)c21
O=NO
Cc1cc(SC2=C(O)C[C@@](CCc3ccc(N)cc3)(C(C)C)OC2=O)c(C(C)(C)C)cc1CO
CC(C)c1cccc(C(C)C)c1NC(=O)NS(=O)(=O)c1cc(C(C)(C)O)co1
C=CCCCCCCCCCCCC
